High-throughput results deposited in PubChem BioAssay by several laboratories.
A selection: hits, their analogues and other compounds. The true share with any hit is near 2.8%.
MITF TRPM1 inh = MITF TRPM1 promoter inhibition in SK-MEL-5 cells; SK-MEL-5 TRPM1 promoter luciferase, 24 h; inhibition, % at 12.5 µM; 330,000 tested, 0.83% active; AID 488899;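 active = mean inhibition across replicates of 60% or more, whatever share of single replicates reaches that level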
HIF-2a inh = inhibitors of HIF-2a; 786-0 RCC cells HIF-2a reporter, luciferase luminescence, overnight; inhibition, % at 18.8 µM; 360,000 tested, 0.72% active;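 active = inhibition of the luminescence signal of 40% or more relative to plate controls, in a single-dose primary screen at 18.75 µM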
EBV LMP1 NFkB = reduces LMP1-driven NF-kappaB luciferase signal | LMP1-induced NF-kappaB luciferase reporter cells, luminescence | inhibition, % at 12.5 µM | 350,000 tested, 0.69% active | AID 504558; in the data active = inhibition above about 41%
PAX8 inh HTS = lowers PAX8-driven luciferase in RMG-I cells; RMG-I TPO-luciferase reporter, SteadyGlo, 24 h; inhibition, % at 12.6 µM; 360,000 tested, 1.2% active; AID 652154;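 active = mean replicate inhibition at least 60% with every replicate also reaching 60%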;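 also: luciferase light reporting Pax8 driven TPO promoter activity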
Peg3 promoter = inhibitors of Peg3 promoter; 360,000 tested, 1.7% active; inhibition, % at 20 µM; HeLa PEG-Prom luciferase reporter, luminescence, overnight;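 active = inhibition of at least 50% at 20 µM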
Shn3 inh set2 = reduces Shn3 3'UTR luciferase signal in osteoblasts; Clone20 osteoblast Shn3 3'UTR firefly luciferase, 24 h; inhibition, % at 12.5 µM; 360,000 tested, 0.52% active;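 active = mean inhibition of at least 75% with every replicate also reaching 75%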
Each line names hits and unclear results; the compound was inactive in the other large screens; ! = not confirmed by another sample.

COc1ccc2c(c1)N(C[C@H](C)CN(C)C)c1ccccc1S2	none
CCC(CO)[n+]1c(C)cc(/C=C2\Sc3ccccc3N2Cc2ccccc2)cc1C (centres undefined)	MITF TRPM1 inh 82, Peg3 promoter 62
O=C(Nc1cccnc1)C(Cc1ccccc1)n1cccc1 (centres undefined)	none
CCCCCCNC(=O)OC12CN(C(=O)OC(C)C)N(C(=O)OC(C)C)CC1(O)CN(S(=O)(=O)c1ccc(C)cc1)C2 (centres undefined)	Peg3 promoter 84 (no result: MITF TRPM1 inh)
O=C1c2cc([N+](=O)[O-])ccc2-c2cc(Br)c(N=C(NO)C(F)(F)F)cc21	Peg3 promoter 97
O=C(Cc1ccccn1)N[C@H]1CC[C@@H](CCn2cc(-c3ccccc3)nn2)O[C@@H]1CO	none (no result: MITF TRPM1 inh, HIF-2a inh, EBV LMP1 NFkB, Peg3 promoter, Shn3 inh set2)
CNC[C@@H]1OCCCC[C@H](C)Oc2ccc(NC(=O)Nc3ccc4c(c3)OCO4)cc2C(=O)N([C@@H](C)CO)C[C@H]1C	none (no result: MITF TRPM1 inh, HIF-2a inh, EBV LMP1 NFkB, Peg3 promoter, Shn3 inh set2)
COc1ccc(N2C(=O)c3ccccc3NC2(C)C)cc1	EBV LMP1 NFkB 41.8
CC(C)NC(=O)NCC[C@@H]1CC[C@@H](NC(=O)Nc2ccccc2)[C@@H](CO)O1	none (no result: MITF TRPM1 inh, HIF-2a inh, EBV LMP1 NFkB, Peg3 promoter, Shn3 inh set2)
O=C(CCN1C(=O)/C(=C/c2ccccc2Cl)SC1=S)Nc1ccccc1C(=O)O	PAX8 inh HTS 100
Cc1ccc(C)c(S(=O)(=O)Nc2cc(SCC(=O)O)c(O)c3ccccc23)c1	MITF TRPM1 inh 67, HIF-2a inh 66, Peg3 promoter 97 (no result: PAX8 inh HTS)
C[C@@H]1CN([C@@H](C)CO)C(=O)Cc2cc(NS(=O)(=O)c3cccs3)ccc2O[C@@H]1CN(C)Cc1ccc(C(=O)Nc2ccccc2N)cc1	none (no result: MITF TRPM1 inh, HIF-2a inh, EBV LMP1 NFkB, Peg3 promoter, Shn3 inh set2)
O=C1C=CCCN1S(=O)(=O)/C=C/c1ccccc1	PAX8 inh HTS 89 (no result: MITF TRPM1 inh, HIF-2a inh, EBV LMP1 NFkB, Peg3 promoter, Shn3 inh set2)
CC1(C)Nc2ccccc2C(=O)N1c1ccc(Br)cc1	none
C[C@@H]1CN([C@@H](C)CO)C(=O)c2cc(NS(=O)(=O)c3ccc(Cl)cc3)ccc2O[C@@H](C)CCCCO[C@@H]1CN(C)Cc1ccc2c(c1)OCO2	PAX8 inh HTS 71 (no result: MITF TRPM1 inh, HIF-2a inh, EBV LMP1 NFkB, Peg3 promoter, Shn3 inh set2)
C[C@H](NC(=O)c1ccco1)C(=O)Nc1cccc([N+](=O)[O-])c1	PAX8 inh HTS 100
COC(=O)c1nn(-c2ccc(-c3ccccc3)cc2)cc1O	MITF TRPM1 inh 73 (no result: PAX8 inh HTS)
COc1ccc(-c2nc(CS(=O)CC(=O)NCc3ccc(Cl)cc3)c(C)o2)cc1 (centres undefined)	EBV LMP1 NFkB 43.7
C[C@H]1CN([C@@H](C)CO)C(=O)c2cc(C3=CCCC3)cnc2O[C@H]1CN(C)C(=O)c1ccc(F)cc1	none (no result: MITF TRPM1 inh, HIF-2a inh, EBV LMP1 NFkB, Peg3 promoter, Shn3 inh set2)
Cc1ccnc2c1ccc1ccccc12	none
O=[N+]([O-])/C=C\c1ccc(N2CCCC2)c(F)c1	MITF TRPM1 inh 94, HIF-2a inh 46, Peg3 promoter 101 (no result: PAX8 inh HTS)
COc1cc2nc(N3CCN(C(=O)[C@H]4COc5ccccc5O4)CC3)nc(N)c2cc1OC	none
COc1ccc(-c2c[n+](CC(=O)OC3CC(C)CCC3C(C)C)c3n2CCC3)cc1 (centres undefined)	MITF TRPM1 inh 86.2, PAX8 inh HTS 91.3
C[C@@H]1CN([C@H](C)CO)C(=O)c2cccc(NC(=O)NC3CCCCC3)c2O[C@H]1CN(C)S(=O)(=O)c1ccc(F)cc1	none (no result: MITF TRPM1 inh, HIF-2a inh, EBV LMP1 NFkB, Peg3 promoter, Shn3 inh set2)
CC(C)(C)OC(=O)NCCCC[C@H](NC(=O)c1[nH]cnc1C(=O)Nc1ccccc1)C(=O)OC(C)(C)C	PAX8 inh HTS inconclusive, Peg3 promoter 53
FC(F)(F)c1ccccc1Cc1c(-c2ccccc2)nc2ccc(Cl)cn12	none (no result: MITF TRPM1 inh, EBV LMP1 NFkB)
CCOCCn1ccc2c(OCC(=O)Nc3cc(OC)ccc3OC)cccc2c1=O	none
Cc1nc2c(o1)C(=O)c1ccccc1C2=Nc1ccccc1	MITF TRPM1 inh 94, EBV LMP1 NFkB 87, Peg3 promoter 104, Shn3 inh set2 94
CC(=O)Nc1ccc2c(c1)C(=O)N(C)[C@H]1CC[C@H](CC(=O)Nc3ccccc3Cl)O[C@@H]1CO2	none (no result: MITF TRPM1 inh, HIF-2a inh, EBV LMP1 NFkB, Peg3 promoter, Shn3 inh set2)
O=C(CCl)N1CCCC1c1ccc2c(c1)OCCO2 (centres undefined)	MITF TRPM1 inh 90
Cc1ccc(C(=O)/C=C/c2ccc(F)cc2)o1	none
COC(=O)C1=C(C)NC(C)=C(C(=O)OCC(C)C)C1c1ccccc1[N+](=O)[O-] (centres undefined)	EBV LMP1 NFkB 91
